In all, about 25,000 sequences were measured (“ln(normalized median fluorescence intensity)”: median about 6.7, highest 2% from about 10 on). The sample as a whole holds a higher share of the highest values than the screen did.
test system: PfHDP1 homeodomain (GST-tagged); experiment: gcPBM binding intensity (ln(normalized median fluorescence intensity)); higher = stronger DNA binding
Summary of the method: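 Probes on an Agilent 4 × 180k array were primer-extended, double-stranded and 36 bp long, taken from intergenic genomic regions, with negative controls added. GST-tagged P. falciparum DNA-binding domains from E. coli, about 25 μg on average, were applied to the array for 1 h in 1× PBS containing 1% milk, 0.2 mg/ml BSA, 0.5% salmon testes DNA and 0.03% Triton X-100. Binding intensity, obtained after Alexa488 anti-GST antibody detection and a 488 nm scan, is the highest Masliner-normalised natural-log median intensity across replicate spots of either probe orientation.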

Sequence	gcPBM binding intensity (ln)
ATAATATATTATTATAGTACTTTATTTTATTTTATG [XGTACX_site2387]	6.65
ATAATGTATATTATTGCACACATATATAAAATTATG [CACACA_site8280]	10.5
TATAAAAAAAAAAAAAGTACTAACTTAAAACAATTT [XGTACX_site7969]	5.92
ATAAATATGTAAAAAACATGCAAAAAATTAAAGACA [TGCATGCA_site912]	7.22
ATATTTTATTATATAGGTACACATAATTTCATGTAA [XGTACX_site415]	6.34
ACGGACAATACGGAAACACACAAGTTATTTTATCAT [CACACA_site7310]	6.21
TATATATATATATGAGTGCATATGTGTAATATAAAA	9.65
CATGCTTATATGTGCACACACAAAAGAAAAGAAAAA [CACACA_site1655]	11
ATATTTAAATTTTGCACACGCATATGAAATTAGGAC [CACACA_site1035]	10.5
TATTTTTATATTTTTGCACACATTCTTTACTCTTCA [CACACA_site2211]	10.6
TTTATATTATTATATCTTATTAATTATTTATCATTT [TGCATGCA_negctrl_site73]	6.23
ATACGCACACATATATGTACATATTGTATATATATA [XGTACX_site3962]	8.34
TTCTTTTTAATGTCGGTGCAACTCCATAAAAACAAA [GTGCAC_site9488]	10.9
TGTATATATTTGTGCACACCAAAGTTTGATTTTATT [CACACA_site1860]	11.4
GAATGTCTAATTTTGATGCACACTTTTGTGCAATTA [CACACA_site2902]	11.1
ACAAATAAATAAATATGTACTTAATTATATAATTGA [XGTACX_site5626]	6.16
AAAATATTTATTACTTCACACATTATTGTATTTATA [CACACA_site5082]	6.5
TTACATAATATATGTACACACGCAAATACTTAGAAT [CACACA_site320]	6.63
TTTTTATTGCAATACTTATATTTTTTTATGATTAAA [TGCATGCA_negctrl_site147]	10.1
GAACATTTATTGTGTGTGCACAATTCTTTTTTAACC [GTGCAC_site9697]	10.2
TTAAAAAACCTTAGATGTACAGTTATATATAAAATA [XGTACX_site6688]	6.37
TATATAATCGAGTGCACACACAAAAAAAAAGTGAAC [CACACA_site1483]	10.4
AGCATTTTTCATTTTGCACACATGTTTTATGGGTAT [CACACA_site5839]	10.5

Sequence	gcPBM binding intensity (ln)
AACAAACACAGACACACACACACACCCAAATGATTA [CACACA_site2431]	6.98
TGTTATTACTTTATATCATCTTAAAATAAGCATATT [CACACA_negctrl_site1501]	6.26
GTTCTAATATATTGCACACGTAAAAATATAGGTAAT [CACACA_site886]	10.6
TACTTTCAAAAGATCACACATATATATATATATATA [CACACA_site5630]	9.53
TTTTTTTTTTTTAATGCACACAATATATAATATGTA [CACACA_site3694]	10.2
AAAATCTAATATAATGCACACATAAAAAAAAAATCA [CACACA_site8871]	10.4
TATATATTTCAATAATGTACATATAATATATATATT [XGTACX_site4124]	6.6
ATAAAAAAATAAAACACACACATATAGATTATAGAT [CACACA_site7343]	7
AAAAAAAATTATATATGTACTTATTAATCCTTTTAT [XGTACX_site1387]	6.11
TGTTTTTAAAAATATACACACACAGATATTATATAT [CACACA_site8162]	6.73
TTTTTTATTATTATGTGTACGAATATGTGCATATAA [XGTACX_site1364]	9.93
TTTTTTTATCAATGTTGTACTTTTTTTTTTTTCCAT [XGTACX_site8864]	6.18
TAATATATTATAAACACATGCACATTAATAATAACT [TGCATGCA_site708]	8.38
ATGTCTAATTTTGATGCACACTTTTGTGCAATTAAA [CACACA_site5589]	11
AAAAATAAAATATATACATGCATATACATATTATAT [TGCATGCA_site668]	6.31
AATATGAAATATATTACACACATTTATATGTTGAAA [CACACA_site1427]	6.31
TATATATATATATATGTGCACATATTTATATGTTTT	10.3
AAAATATAAATATATTGTACTGTTATATAATAAAAT [XGTACX_site2132]	6.41
ATAGAACTATATTGCACACATAATATATATATATAT [CACACA_site3189]	10.7
AATTAAAAAGTTTTTAATGTTTTTAATTTTTTCCAC [XGTACX_negctrl_site423]	5.99
TAAATTAAAAAAAAAAACAAAAAAAAAGCAACAAAA [CACACA_negctrl_site1318]	6.62
AATACAAAAAAAGGTACACACATAATATATTTATTA [CACACA_site2628]	6.46
AGATAAAAAAAGTACACACACACATATATATATATA [CACACA_site3072]	9.22

Sequence	gcPBM binding intensity (ln)
TGTGTTCATCTATGCACACGCATATATATTATTGTT [CACACA_site5985]	9.64
CACTTTAATTTATGCACACATATGGAACAACAGCCA [CACACA_site994]	10.6
CACCCGCACGTATTTGCACACATTGCCACGTAATTA [CACACA_site5786]	10.7
ATAATACATATAGAAGGTACACTATTATTTTCCTGA [XGTACX_site903]	6.13
TTTTTTATTTTGTGCACACACATAAAAATATATATA [CACACA_site761]	11.4
GTTGCACAATGTTACACACACAATATAGATCGTTAA [CACACA_site6717]	9.91
TCCTTAAAATATGGTTGTACGTACATCCTAGGTGTT [XGTACX_site7068]	6.52
TATGTGCACCCATGTACATGCGGACATATGTTATAT [TGCATGCA_site383]	10.6
TCATACAATATTAAATGTACATATATATATATATAT [XGTACX_site8828]	9.25
ATCATTTGCTCACGCACACACACATAAAAAGAAAAA [CACACA_site4349]	9.55
TTATATGTATATATAGTGCAGAACAAAAGATTATAT [GTGCAC_site9599]	7.69
CTTATGTGCATACCTACACACTTACATATATATATA [CACACA_site8973]	9.47
AAAATATTCACGTGTACATATATATATATATATTAT [TGCATGCA_negctrl_site192]	6.96
TAACTTAATTTTAATGCACACAATTTATATATATAT [CACACA_site6022]	10.5
TATTTTATAATAGGCACACATATAAAAATATATATA [CACACA_site4127]	6.57
AACAATAAATTATTATGTACACATATATTATATATA [XGTACX_site4629]	6.47
ATATAATCTGAGTGCACACAAATAAATAAACATACA [CACACA_site422]	10.2
ATACTAAATGAACACACACACATATAGATTTATAAC [CACACA_site6200]	6.87
TAAATTATATTATGCACACTTAAAAATATATTTAAC [CACACA_site3512]	9.29
TTTTTAGTTAATTAAACACACAAAAAAAAAAATAAA [CACACA_site3930]	6.4
AAAATATAAAATAATGCACACATAAACAAAAAATCA [CACACA_site8382]	10.5
ATTTTTTAAAAAGTAACACACACTCTTATATATAAT [CACACA_site9206]	6.64
TAATTATGCAGACACACACACACACCCAACTAAAAA [CACACA_site2569]	7

Sequence	gcPBM binding intensity (ln)
ATATGCACTCATTGTGCACACGCATATTACGAAAAG [CACACA_site2637]	11.6
GTAAATATGTTTATTAGTACACATATGAAAATAAAT [XGTACX_site5820]	6.42
TACCAAAAAAAAAAAAATAAAAATAAAAAAAAAAAT [CACACA_negctrl_site1714]	6.27
TTAAATTACTAATGTGCACACATACTAACGTTTAAA [CACACA_site3573]	11
GCATCATTTATTTGCACACCTATTATATACTTTTTA [CACACA_site2098]	10.7
TGTATATATAAACATGCACACGTGGTTGTATATATA [CACACA_site9078]	8.31
CGTATTATTTTATAAACACACAAGGGGGCATGTATA [CACACA_site6489]	7.82
TTGCATTAATTTATGTGTACATATAAATTTTTATTT [XGTACX_site3060]	6.94
AATTATAAATCTTGCACACAAAAAAAATAATAAAAA [CACACA_site2434]	8.67
ACATCAAGCAGACACACACACACACCCACCCACCCA [CACACA_site8012]	6.5
CATTATGTCATAAATGCACACATATATATATACATA [CACACA_site8454]	9.98
TTGTATTATATTGTATTATGTTTAAATGAAAAAAAA [CACACA_negctrl_site662]	6.46
AATTAATGGCTAAAGGTGCACAATATATATATTACA	9.84
ATTTTATGAAATGTTGCACACAAAAAACAACATGTT [CACACA_site8408]	9.69
AATGTCATGATACATACACACACATACACATACACA [CACACA_site8665]	6.98
AAGTTGAAATAATGTGCACACATTTTTTTTTTTTTT [CACACA_site3368]	9.16
TTTTTTTTTTTTGGTGCATGCACATTTTGTTTTTTT [TGCATGCA_site570]	10
ATAAAATATAGGTATGCACACACATATACTTCTGTG [CACACA_site8398]	8.84
AATACTAAAAAGTGTACACATACATAAAAAATTGCA [CACACA_site5620]	7.24
TTATTTTAAATTAACACATGCATAATATATGTATAT [TGCATGCA_site597]	6.31

Reference: the supplement of paper PMC11417369
